Of roughly 21,000 targets only a part is listed; those with the largest changes were picked by preference.
These targets were tested with CC1Cc2ccccc2N1C(=O)C1CCCN(C1)C(=O)CCl (mixture of isomers) [TRIM25 ligand 11 (diastereomer mixture)] (assay: probe-labelled cysteine peptide fold change vs DMSO (competition) (log2 fold change); higher = less target engagement (more negative = stronger competition)). Conditions: 10 µM; THP-1; incubation time: 4 h.
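Note: competitive chemoproteomic profiling in live THP-1 cells with an iodoacetamide desthiobiotin (IA-DTB) probe, comparing probe-labelled peptide intensities in compound-treated cells against DMSO-treated controls.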

Chain of UniProt P52701 (P52701 whole entry, looked up): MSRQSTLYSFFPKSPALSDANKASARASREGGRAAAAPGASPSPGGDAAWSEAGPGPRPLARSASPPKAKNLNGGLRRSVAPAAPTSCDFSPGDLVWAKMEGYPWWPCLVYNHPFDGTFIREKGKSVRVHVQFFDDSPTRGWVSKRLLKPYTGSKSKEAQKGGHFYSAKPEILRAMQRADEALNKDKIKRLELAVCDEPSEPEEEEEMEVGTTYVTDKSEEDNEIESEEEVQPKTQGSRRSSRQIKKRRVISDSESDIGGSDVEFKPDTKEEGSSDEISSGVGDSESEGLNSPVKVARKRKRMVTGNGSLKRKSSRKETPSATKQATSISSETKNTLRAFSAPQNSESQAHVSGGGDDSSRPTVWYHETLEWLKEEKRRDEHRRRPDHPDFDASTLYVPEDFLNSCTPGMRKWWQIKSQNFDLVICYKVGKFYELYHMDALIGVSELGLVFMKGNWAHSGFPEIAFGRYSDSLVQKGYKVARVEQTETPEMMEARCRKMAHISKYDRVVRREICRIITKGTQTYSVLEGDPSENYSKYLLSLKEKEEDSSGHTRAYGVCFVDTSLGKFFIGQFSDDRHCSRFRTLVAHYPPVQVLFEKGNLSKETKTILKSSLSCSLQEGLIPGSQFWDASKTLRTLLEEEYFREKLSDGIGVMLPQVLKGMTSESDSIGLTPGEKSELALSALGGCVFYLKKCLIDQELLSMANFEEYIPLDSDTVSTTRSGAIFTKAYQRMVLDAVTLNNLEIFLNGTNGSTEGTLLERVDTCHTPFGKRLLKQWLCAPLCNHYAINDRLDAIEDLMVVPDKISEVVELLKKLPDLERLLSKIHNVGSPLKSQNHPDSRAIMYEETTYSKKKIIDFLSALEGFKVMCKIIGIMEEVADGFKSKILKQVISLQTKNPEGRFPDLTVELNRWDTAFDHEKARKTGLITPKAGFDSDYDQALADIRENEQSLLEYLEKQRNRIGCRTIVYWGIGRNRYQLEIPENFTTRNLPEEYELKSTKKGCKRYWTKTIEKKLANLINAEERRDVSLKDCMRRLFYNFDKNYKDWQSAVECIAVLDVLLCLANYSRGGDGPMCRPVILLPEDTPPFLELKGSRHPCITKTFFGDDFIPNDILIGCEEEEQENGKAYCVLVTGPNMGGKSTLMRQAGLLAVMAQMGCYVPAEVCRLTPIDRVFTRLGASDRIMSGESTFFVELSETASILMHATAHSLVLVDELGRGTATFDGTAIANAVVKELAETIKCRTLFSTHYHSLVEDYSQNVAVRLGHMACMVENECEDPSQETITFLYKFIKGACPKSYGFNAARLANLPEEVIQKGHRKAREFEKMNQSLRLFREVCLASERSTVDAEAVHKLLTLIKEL
Chain of UniProt Q9NX58 (Q9NX58 whole entry, looked up): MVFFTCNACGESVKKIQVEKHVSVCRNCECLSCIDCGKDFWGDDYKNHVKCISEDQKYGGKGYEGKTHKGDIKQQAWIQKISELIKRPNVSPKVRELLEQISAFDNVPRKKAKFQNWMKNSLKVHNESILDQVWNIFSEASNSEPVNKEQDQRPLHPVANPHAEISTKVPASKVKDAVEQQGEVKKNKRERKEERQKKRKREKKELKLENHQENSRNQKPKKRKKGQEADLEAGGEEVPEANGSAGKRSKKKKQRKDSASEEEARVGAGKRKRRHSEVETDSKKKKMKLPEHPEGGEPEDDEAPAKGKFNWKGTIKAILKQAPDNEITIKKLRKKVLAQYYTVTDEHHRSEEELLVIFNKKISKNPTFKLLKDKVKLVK
Chain of UniProt P35579 (P35579 whole entry, looked up): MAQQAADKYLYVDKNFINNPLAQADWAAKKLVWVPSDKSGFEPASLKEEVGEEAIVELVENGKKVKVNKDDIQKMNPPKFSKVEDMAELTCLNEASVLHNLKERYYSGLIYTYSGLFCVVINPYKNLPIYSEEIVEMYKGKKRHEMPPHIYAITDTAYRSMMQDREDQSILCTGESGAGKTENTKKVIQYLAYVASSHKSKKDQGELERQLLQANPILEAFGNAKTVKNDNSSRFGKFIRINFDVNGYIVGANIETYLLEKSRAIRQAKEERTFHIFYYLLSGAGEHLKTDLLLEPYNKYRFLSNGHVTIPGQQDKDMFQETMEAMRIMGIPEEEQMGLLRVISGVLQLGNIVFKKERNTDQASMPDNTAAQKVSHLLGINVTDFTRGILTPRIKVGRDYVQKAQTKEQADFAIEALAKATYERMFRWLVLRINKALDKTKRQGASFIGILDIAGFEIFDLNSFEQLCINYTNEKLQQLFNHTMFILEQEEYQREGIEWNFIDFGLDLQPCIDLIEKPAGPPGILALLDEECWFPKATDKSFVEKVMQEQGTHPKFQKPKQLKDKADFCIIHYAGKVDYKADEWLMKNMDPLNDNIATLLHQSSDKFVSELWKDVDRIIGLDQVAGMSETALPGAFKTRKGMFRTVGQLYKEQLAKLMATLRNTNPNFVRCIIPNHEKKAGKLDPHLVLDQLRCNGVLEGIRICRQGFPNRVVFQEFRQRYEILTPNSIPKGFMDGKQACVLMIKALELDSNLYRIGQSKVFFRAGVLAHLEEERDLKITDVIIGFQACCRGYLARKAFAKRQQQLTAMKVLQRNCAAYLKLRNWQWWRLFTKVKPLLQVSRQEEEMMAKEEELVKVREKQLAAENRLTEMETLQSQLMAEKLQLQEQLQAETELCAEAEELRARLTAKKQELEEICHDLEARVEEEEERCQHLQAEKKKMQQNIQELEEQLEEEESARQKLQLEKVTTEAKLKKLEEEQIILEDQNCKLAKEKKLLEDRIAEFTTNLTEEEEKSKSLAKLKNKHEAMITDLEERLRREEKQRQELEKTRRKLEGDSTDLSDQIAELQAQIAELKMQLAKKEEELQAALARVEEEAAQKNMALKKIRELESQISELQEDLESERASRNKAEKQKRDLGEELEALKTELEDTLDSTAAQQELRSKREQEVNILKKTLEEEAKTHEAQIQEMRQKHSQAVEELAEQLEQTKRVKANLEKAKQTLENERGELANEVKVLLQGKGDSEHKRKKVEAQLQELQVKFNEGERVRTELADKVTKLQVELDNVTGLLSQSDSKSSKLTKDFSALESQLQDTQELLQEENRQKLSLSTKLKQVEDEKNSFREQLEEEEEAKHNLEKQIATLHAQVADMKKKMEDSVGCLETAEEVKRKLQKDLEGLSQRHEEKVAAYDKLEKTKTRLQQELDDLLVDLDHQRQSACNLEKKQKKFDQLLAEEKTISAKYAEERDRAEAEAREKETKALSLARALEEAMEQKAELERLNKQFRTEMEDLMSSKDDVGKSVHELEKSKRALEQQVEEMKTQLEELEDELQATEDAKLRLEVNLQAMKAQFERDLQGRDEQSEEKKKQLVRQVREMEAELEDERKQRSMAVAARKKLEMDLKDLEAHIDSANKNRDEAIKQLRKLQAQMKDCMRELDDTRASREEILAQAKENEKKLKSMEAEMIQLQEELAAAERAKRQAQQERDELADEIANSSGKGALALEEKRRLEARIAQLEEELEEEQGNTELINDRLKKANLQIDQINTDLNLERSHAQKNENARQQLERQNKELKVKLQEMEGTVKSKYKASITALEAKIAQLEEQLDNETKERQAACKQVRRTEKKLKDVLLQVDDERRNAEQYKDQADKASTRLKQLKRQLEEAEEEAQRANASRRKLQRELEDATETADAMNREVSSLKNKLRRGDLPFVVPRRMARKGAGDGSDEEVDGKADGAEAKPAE
Chain of UniProt Q9Y3A3 (Q9Y3A3 whole entry, looked up): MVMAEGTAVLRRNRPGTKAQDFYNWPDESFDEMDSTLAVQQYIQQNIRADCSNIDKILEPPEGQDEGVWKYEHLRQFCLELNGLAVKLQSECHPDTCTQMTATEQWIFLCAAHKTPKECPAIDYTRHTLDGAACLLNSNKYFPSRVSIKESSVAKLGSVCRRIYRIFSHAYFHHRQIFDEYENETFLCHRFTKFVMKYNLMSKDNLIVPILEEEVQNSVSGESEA
Chain of UniProt Q9Y6D9 (Q9Y6D9 whole entry, looked up): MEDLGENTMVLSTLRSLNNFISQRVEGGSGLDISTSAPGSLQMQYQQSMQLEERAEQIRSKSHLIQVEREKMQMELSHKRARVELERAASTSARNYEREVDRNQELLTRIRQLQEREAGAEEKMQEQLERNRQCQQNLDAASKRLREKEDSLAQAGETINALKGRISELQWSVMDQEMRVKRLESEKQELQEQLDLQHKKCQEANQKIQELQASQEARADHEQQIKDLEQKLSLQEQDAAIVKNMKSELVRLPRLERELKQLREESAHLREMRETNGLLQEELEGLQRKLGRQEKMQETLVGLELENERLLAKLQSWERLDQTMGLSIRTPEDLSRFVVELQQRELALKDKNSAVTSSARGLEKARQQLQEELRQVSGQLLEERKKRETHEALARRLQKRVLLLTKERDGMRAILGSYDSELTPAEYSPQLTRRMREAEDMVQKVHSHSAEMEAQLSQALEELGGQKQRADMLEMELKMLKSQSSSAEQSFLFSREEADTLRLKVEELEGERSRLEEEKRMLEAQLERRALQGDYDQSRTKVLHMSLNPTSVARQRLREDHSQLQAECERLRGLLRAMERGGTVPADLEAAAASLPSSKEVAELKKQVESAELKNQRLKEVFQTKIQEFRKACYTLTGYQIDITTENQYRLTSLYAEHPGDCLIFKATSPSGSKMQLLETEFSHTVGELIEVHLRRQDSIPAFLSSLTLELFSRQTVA
Chain of UniProt Q15555 (Q15555 whole entry, looked up): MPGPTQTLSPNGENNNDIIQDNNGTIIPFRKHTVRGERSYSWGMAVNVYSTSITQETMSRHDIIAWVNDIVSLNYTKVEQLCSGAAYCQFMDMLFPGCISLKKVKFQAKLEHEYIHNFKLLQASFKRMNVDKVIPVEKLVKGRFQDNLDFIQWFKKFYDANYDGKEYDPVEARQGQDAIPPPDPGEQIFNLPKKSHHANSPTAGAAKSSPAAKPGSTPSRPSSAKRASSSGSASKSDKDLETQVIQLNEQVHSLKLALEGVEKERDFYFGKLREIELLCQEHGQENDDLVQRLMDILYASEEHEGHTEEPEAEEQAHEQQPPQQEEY

Target	probe-labelled cysteine peptide fold change
NAPA_P54920_103_KADPQEAINCLMR (UniProt P54920)	0.0661
MACF1_Q9UPN3_3619_QQNTCHQQLEDLCSWVGQAER (UniProt Q9UPN3)	-0.474
NADK2_Q4G0N4_311_SSGLNLCTGTGSK (UniProt Q4G0N4)	-0.0288
MAN2C1_Q9NTJ4_871_WMDLSEHGFGLALLNDCK (UniProt Q9NTJ4)	0.38
MAPRE2_Q15555_279_EIELLCQEHGQENDDLVQR (UniProt Q15555)	-0.0442
MGST3_O14880_56_YKVEYPIMYSTDPENGHIFNCIQR (UniProt O14880)	0.0746
MLST8_Q9BVC4_107_WMYTGGEDCTAR (UniProt Q9BVC4)	0.0109
MTMR3_Q13615_81_ESLVNVPLQLIESVECR (UniProt Q13615)	0.553
MCU_Q8NE86_97_CQFTLKPISDSVGVFLR (UniProt Q8NE86)	-0.212
NBAS_A2RRP1_1634_QLHCYNER (UniProt A2RRP1)	0.000992
LYAR_Q9NX58_30_NCECLSCIDCGK (UniProt Q9NX58)	-0.0598
MSH6_P52701_1158+1165_QAGLLAVMAQMGCYVPAEVCR (UniProt P52701)	-0.115
MCM5_P33992_221_CVDFQTLK (UniProt P33992)	-0.0141
NAE1_Q13564_384_LLCSNSAFLR (UniProt Q13564)	-0.025
MRC2_Q9UBG0_201_YDNQWFHGCTSTGR (UniProt Q9UBG0)	-0.768
MYCBP2_O75592_3786_NITINCVK (UniProt O75592)	-0.237

Target	probe-labelled cysteine peptide fold change
MRM3_Q9HC36_309_ASDHGWVCDQR (UniProt Q9HC36)	0.135
MYH9_P35579_671_CIIPNHEKK (UniProt P35579)	-0.608
MT1E_P04732_50_CAQGCVCK<|>MT1F_P04733_50_CAQGCVCK<|>MT1B_P07438_50_CAQGCVCK<|>MT1L_Q93083_50_CAQGCVCK (UniProt Q93083+P07438+P04733+P04732)	-0.000901
MKNK2_Q9HBH9_136_EVEMLYQCQGHR (UniProt Q9HBH9)	0.495
MAD1L1_Q9Y6D9_662_LTSLYAEHPGDCLIFK (UniProt Q9Y6D9)	0.00589
MRTO4_Q9UKD2_176_RGVVTLLSDYEVCK (UniProt Q9UKD2)	0.091
MYH3_P11055_1412_CASLEK<|>MYH1_P12882_1415_CASLEK<|>MYH8_P13535_1414_CASLEK<|>MYH2_Q9UKX2_1417_CASLEK<|>MYH13_Q9UKX3_1415_CASLEK<|>MYH4_Q9Y623_1415_CASLEK (UniProt Q9Y623+Q9UKX3+Q9UKX2+P13535+P12882+P11055)	0.356
MAVS_Q7Z434_33_NFSNFCNVDVVEILPYLPCLTAR (UniProt Q7Z434)	0.142
MED14_O60244_635_AGEMCAFNK (UniProt O60244)	-0.0268
MYO9B_Q13459_152_QQADFDDLCNLPELTEGNLLK (UniProt Q13459)	-0.135
MOB4_Q9Y3A3_134_HTLDGAACLLNSNK (UniProt Q9Y3A3)	-0.19
MED15_Q96RN5_618_QQYLCQPLLDAVLANIR (UniProt Q96RN5)	-0.00606
MED14_O60244_1433_QGECTIFAAVR (UniProt O60244)	0.177
MECP2_P51608_429_GGSLESDGCPKEPAK (UniProt P51608)	-0.274
NBEAL2_Q6ZNJ1_2335_ALEGIISNFGQTPCQLLK (UniProt Q6ZNJ1)	0.0509
